Measurements reported in PubChem BioAssay (EPA / NIEHS).
Results filed as inconclusive are left out. The source made the active and inactive calls. The calls were made as follows: active = hit-call score of the fitted dose curve at least 0.9, where 1 is the maximum; inconclusive = response in the unintended direction; inactive = score below 0.9.

molecular target: human Beta-secretase (BACE), BACE1 (gene 23621) (UniProt P56817); test: NVS_ENZ_hBACE: NovaScreen (NVS) Enzymatic Assay for human Beta-secretase (BACE) (AID 2283140);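 also: hits are inhibitors that reduce fluorescent substrate signal versus DMSO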
Sequence (P56817 whole entry, looked up): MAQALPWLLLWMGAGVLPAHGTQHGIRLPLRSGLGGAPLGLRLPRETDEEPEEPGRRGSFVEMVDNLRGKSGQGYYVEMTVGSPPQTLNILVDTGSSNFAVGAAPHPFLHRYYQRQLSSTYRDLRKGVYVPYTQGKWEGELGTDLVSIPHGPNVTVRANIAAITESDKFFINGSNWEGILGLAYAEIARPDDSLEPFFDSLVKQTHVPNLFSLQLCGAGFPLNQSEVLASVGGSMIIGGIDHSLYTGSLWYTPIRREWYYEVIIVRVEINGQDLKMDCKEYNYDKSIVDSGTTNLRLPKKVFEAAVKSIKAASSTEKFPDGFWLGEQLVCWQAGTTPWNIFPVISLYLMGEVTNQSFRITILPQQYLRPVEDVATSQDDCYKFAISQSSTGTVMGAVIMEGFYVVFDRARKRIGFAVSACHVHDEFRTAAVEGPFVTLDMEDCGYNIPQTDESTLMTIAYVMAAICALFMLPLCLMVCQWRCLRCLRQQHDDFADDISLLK
Experimental: NVS_ENZ_hBACE is a biochemical, single-readout assay that uses extracted gene-proteins from SF9 in a cell-free assay. Measurements were taken 1 hour after chemical dosing in a 96-well plate.NVS_ENZ_hBACE is one of one assay component(s) measured or calculated from the NVS_ENZ_hBACE assay. It is designed to make measurements of enzyme activity, a form of enzyme reporter, as detected with fluorescence intensity signals by Fluorescence technology.Data from the assay component NVS_ENZ_hBACE was analyzed into 1 assay endpoint. This assay endpoint, NVS_ENZ_hBACE, was analyzed in the positive analysis fitting direction relative to DMSO as the negative control and baseline of activity. Using a type of enzyme reporter, loss-of-signal activity can be used to understand changes in the enzymatic activity as they relate to the gene BACE1. Furthermore, this assay endpoint can be referred to as a primary readout, because […]. To generalize the intended target to other relatable targets, this assay endpoint is annotated to the protease intended target family, where the subfamily is aspartate protease.
Binding assays used specific radioligands (tritiated, iodinated) with non-radioactive competitive displacement ligands in agonist or antagonist protocols (as indicated) and various reference compounds and inhibitors to titrate specific binding to receptors and transporters. Most enzyme assays (CYPs, kinases, phosphatases, proteases, HDACs) used recombinant protein and specific substrates (fluorescence mostly, some colorimetric and radioactive) and inhibitors, followed by a biochemical separation of substrate and product. All assays for the biochemical HTS were initially run in duplicate at a single concentration (10 uM for CYP450 assays and 25 uM for all others). […] Each assay was run with positive and negative controls, and concurrent controls on every plate. […]

| Compound | AC50 |
| --- | --- |
| COC(OC)(C(=O)c1ccccc1)c1ccccc1 | 43.1 µM (active) |
| COc1ccc(C(=O)/C(Br)=C\C(=O)O)cc1 | 39.1 µM (active) |
| C=CCCCCCCCCC=O | 13.1 µM (active) |

molecular target: human Dual Specificity Protein Phosphatase 3 (DUSP3), DUSP3 (gene 1845) (UniProt P51452); test: NVS_ENZ_hDUSP3: NovaScreen (NVS) Enzymatic Assay for human Dual Specificity Protein Phosphatase 3 (DUSP3) (AID 2283152);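 also: phosphatase activity of recombinant human DUSP3 on a fluorogenic substrate without cells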
Sequence (P51452 whole entry, looked up): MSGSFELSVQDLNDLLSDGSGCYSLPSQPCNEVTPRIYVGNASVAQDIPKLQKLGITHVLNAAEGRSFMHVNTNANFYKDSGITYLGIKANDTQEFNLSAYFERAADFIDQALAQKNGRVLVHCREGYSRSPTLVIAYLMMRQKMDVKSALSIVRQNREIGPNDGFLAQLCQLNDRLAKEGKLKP
In short: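 Cell-free fluorescence-intensity enzyme activity assay with recombinant protein and substrate; loss of signal fitted relative to DMSO baseline. Primary screen in duplicate at 25 uM, actives then run in concentration series; measured 0 h after dosing.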

| Compound | AC50 |
| --- | --- |
| CCOC(=O)/C=C\C(=O)OCC | 14.7 µM (active) |
| c1ccc2sc(SSN3CCOCC3)nc2c1 | 1.39 µM (active) |
| Fc1ccc(Br)cc1 | 13.7 µM (active) |
| CC(C)CCCCCOC(=O)CS | 25 µM (active) |
| C=CC(=O)NC(C)(C)C | 13.6 µM (active) |

molecular target: human Ephrin type-A Receptor 1 (EphA1), EPHA1 (gene 2041) (UniProt P21709); test: NVS_ENZ_hEphA1: NovaScreen (NVS) Enzymatic Assay for human Ephrin type-A Receptor 1 (EphA1) (AID 2283158);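 also: activity is signal loss versus DMSO meaning EphA1 kinase inhibition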
Sequence (P21709 whole entry, looked up): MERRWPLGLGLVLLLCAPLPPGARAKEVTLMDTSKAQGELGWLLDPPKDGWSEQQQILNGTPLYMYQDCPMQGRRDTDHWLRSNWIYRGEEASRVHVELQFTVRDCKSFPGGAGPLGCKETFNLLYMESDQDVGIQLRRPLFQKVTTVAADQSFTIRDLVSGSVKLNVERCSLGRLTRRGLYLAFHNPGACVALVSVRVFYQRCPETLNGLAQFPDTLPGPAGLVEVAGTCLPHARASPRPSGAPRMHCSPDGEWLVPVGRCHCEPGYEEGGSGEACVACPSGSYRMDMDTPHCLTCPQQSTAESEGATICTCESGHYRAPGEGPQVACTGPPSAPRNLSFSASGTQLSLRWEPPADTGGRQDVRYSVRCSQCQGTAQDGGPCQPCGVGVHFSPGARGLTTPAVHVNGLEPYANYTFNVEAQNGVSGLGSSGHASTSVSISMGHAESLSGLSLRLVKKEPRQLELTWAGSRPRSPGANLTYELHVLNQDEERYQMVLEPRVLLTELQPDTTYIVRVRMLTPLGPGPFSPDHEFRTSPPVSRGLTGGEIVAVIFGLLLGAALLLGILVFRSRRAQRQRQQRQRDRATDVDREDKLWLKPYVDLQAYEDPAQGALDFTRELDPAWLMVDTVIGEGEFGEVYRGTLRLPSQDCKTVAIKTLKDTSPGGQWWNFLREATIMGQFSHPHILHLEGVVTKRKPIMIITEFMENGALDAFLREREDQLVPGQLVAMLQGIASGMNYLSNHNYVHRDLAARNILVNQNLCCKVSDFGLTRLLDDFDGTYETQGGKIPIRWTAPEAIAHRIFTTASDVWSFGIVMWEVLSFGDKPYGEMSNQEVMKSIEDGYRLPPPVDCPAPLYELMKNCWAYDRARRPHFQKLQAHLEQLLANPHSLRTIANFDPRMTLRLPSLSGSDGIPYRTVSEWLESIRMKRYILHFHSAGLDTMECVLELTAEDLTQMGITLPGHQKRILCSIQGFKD
In short: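 Recombinant kinase, fluorescent substrate, mobility-shift separation, fluorescence read at 1 h. Single-point duplicates at 25 uM; hits (e.g., ≥30% inhibition) run singleton concentration-response, max 50 uM. DMSO = negative control/baseline.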

| Compound | outcome |
| --- | --- |
| CCCCCC1=CCCC1=O | inactive |
| O=C(Oc1ccccc1)c1ccccc1C(=O)Oc1ccccc1 | inactive |
| CC=C(C)C=CC=C(C)C | inactive |
| CCOc1ccc(NC(N)=O)cc1 | inactive |
| C=CC(=O)OCC(C)OCC(C)OCC(C)OC(=O)C=C (stereo not given) | inactive |
| C=C(C)OC(C)=O | inactive |
| CC=C(C)C(C)=O | inactive |
| CC(C)CO | inactive |
| CC/C=C\CCOC(=O)c1ccccc1O | inactive |
| CC(=O)CC(=O)Nc1ccccc1C | inactive |
| C=CC(=O)OCCCCCCCC(C)C | inactive |
| Nc1cccc(N)n1 | inactive |
| COC(OC)(C(=O)c1ccccc1)c1ccccc1 | inactive |
| CC1=C(O)C(=O)C(C)O1 (stereo not given) | inactive |
| CCCCOCCOCCOC(C)=O | inactive |
| CC(=O)OC(C)c1ccccc1 (stereo not given) | inactive |
| Nc1ncnc2nc[nH]c12 | inactive |
